Values joined by “and” are separate entries in the source; they are usually repeats but may differ in a detail not shown here. Equal entries are not always repeated.
What was measured:
[1] = test system: Epidermal growth factor receptor (Homo sapiens), P00533 [T790M]; settings: at 1 µM
[2] = test system: Epidermal growth factor receptor (Homo sapiens), P00533 [L858R,T790M]; settings: at 0.1 µM
[3] = test system: Epidermal growth factor receptor (Homo sapiens), P00533 [L858R,T790M]; settings: at 1 µM
[4] = target: Ephrin type-A receptor 2 (Homo sapiens) (UniProt P29317); settings: at 0.1 µM
[5] = target: Ephrin type-A receptor 2 (Homo sapiens) (UniProt P29317); settings: at 1 µM
[6] = target: T1, Ephrin type-A receptor 3 (Homo sapiens) (UniProt P29320); settings: at 0.1 µM
T1 sequence (whole entry): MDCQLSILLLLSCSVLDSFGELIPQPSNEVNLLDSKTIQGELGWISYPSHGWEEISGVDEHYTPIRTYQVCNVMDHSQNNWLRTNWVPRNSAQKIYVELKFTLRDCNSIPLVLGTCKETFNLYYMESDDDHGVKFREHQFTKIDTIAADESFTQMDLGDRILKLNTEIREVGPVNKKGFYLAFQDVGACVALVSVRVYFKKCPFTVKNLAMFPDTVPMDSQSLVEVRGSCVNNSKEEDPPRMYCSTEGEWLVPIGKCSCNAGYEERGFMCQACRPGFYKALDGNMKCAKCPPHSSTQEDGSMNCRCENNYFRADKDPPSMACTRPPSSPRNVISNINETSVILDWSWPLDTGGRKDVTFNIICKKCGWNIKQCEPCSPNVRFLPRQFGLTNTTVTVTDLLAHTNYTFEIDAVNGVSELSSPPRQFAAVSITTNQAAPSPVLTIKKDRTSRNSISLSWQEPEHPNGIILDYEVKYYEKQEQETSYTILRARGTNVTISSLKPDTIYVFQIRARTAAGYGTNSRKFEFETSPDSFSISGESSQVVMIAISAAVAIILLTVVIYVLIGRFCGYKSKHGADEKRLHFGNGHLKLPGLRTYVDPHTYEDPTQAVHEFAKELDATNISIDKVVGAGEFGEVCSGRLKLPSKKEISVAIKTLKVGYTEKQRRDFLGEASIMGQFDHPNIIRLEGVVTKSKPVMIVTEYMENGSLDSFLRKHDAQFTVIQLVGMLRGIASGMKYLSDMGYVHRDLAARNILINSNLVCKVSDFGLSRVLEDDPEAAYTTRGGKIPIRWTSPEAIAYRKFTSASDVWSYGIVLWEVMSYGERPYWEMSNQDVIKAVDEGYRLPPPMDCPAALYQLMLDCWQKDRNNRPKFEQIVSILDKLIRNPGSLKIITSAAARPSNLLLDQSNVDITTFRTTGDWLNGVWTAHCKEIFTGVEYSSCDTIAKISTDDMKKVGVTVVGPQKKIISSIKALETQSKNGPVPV

[7] = target: T1, Ephrin type-A receptor 3 (Homo sapiens); settings: at 1 µM
[8] = target: Ephrin type-A receptor 4 (Homo sapiens) (UniProt P54764); settings: at 0.1 µM
[9] = target: Ephrin type-A receptor 4 (Homo sapiens) (UniProt P54764); settings: at 1 µM
[10] = target: T2, Ephrin type-B receptor 2 (Homo sapiens) (UniProt P29323); settings: at 0.1 µM
T2 sequence (whole entry): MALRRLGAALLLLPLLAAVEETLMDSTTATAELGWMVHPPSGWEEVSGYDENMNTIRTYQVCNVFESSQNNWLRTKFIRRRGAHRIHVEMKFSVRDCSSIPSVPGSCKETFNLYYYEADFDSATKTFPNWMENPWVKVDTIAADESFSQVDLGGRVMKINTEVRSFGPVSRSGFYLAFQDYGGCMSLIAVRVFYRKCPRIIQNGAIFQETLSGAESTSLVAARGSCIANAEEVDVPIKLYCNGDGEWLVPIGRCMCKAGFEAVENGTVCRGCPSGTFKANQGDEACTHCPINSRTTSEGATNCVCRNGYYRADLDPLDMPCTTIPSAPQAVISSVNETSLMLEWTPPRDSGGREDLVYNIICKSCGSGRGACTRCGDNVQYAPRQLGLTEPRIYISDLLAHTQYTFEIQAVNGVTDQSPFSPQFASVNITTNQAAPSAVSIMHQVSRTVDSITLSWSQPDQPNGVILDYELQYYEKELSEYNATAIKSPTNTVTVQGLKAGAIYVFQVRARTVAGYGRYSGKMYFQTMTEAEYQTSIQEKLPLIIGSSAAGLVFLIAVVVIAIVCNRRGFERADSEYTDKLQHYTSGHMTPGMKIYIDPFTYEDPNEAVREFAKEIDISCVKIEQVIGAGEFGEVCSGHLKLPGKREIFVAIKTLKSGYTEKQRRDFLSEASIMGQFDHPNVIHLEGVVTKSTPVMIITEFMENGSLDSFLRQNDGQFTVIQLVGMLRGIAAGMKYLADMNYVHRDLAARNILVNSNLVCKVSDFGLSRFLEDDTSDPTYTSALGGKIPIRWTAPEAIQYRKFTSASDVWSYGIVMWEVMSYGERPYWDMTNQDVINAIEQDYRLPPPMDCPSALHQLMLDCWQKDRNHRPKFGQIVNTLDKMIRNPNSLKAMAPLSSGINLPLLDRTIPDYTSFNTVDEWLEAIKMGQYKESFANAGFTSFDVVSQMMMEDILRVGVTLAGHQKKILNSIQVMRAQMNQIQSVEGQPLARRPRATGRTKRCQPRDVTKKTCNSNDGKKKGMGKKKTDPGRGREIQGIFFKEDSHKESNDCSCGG

[11] = target: T2, Ephrin type-B receptor 2 (Homo sapiens); settings: at 1 µM
[12] = target: T3, Ephrin type-B receptor 3 (Homo sapiens) (UniProt P54753); settings: at 0.1 µM
T3 sequence (whole entry): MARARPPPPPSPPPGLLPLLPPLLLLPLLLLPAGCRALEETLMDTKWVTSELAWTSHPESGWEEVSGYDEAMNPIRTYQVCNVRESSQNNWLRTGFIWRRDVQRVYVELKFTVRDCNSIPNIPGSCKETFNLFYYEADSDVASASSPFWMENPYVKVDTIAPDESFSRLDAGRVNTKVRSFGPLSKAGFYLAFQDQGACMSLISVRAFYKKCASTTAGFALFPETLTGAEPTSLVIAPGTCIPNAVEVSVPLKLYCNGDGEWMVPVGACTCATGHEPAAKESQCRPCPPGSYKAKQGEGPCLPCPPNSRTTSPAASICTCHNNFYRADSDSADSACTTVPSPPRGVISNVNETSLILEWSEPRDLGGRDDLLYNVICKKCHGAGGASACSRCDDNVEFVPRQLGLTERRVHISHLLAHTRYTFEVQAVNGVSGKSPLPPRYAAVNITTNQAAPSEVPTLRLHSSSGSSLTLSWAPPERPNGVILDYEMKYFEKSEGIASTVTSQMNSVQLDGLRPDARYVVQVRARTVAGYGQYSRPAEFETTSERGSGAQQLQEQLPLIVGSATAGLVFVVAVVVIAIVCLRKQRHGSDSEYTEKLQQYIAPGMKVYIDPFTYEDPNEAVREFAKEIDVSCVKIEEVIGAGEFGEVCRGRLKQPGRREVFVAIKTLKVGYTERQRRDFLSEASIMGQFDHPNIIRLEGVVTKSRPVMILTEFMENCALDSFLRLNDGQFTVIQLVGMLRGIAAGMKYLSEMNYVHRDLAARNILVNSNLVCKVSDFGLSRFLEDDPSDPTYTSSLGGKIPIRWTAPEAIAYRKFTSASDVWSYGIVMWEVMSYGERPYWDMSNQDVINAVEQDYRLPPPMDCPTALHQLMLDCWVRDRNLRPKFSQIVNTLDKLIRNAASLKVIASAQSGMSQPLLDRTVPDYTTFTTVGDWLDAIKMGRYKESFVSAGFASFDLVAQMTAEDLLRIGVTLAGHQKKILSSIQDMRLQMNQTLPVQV

[13] = target: T3, Ephrin type-B receptor 3 (Homo sapiens); settings: at 1 µM
[14] = target: T4, Ephrin type-B receptor 4 (Homo sapiens) (UniProt P54760); settings: at 0.1 µM
T4 sequence (whole entry): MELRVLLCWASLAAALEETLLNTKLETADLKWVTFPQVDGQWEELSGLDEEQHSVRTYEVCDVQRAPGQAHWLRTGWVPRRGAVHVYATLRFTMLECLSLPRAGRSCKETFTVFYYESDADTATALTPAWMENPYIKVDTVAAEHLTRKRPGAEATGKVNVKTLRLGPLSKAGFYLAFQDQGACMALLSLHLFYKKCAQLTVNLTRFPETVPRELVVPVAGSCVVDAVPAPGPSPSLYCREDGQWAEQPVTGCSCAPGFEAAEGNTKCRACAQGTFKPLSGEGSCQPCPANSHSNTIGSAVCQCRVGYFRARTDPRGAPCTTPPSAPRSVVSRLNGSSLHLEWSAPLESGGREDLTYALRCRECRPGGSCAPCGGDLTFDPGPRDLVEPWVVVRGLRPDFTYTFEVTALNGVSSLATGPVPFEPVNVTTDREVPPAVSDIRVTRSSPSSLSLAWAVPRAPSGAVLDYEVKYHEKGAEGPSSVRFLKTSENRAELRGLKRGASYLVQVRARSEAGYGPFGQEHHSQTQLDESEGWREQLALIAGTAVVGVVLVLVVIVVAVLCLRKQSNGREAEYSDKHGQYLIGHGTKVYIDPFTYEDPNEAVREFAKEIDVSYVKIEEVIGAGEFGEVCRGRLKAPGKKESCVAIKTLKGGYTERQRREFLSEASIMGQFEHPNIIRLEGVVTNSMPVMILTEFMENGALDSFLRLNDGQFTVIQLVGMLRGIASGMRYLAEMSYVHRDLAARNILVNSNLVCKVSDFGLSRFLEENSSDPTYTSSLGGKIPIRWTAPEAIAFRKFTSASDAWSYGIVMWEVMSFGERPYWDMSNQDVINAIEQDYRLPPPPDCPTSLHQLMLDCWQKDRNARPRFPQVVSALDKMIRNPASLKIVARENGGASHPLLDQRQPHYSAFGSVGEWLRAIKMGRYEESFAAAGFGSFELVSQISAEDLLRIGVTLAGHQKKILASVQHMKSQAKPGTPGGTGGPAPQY

[15] = target: T4, Ephrin type-B receptor 4 (Homo sapiens); settings: at 1 µM
[16] = target: Receptor tyrosine-protein kinase erbB-2 (Homo sapiens) (UniProt P04626); settings: at 0.1 µM
Receptor tyrosine-protein kinase erbB-2 (Homo sapiens), sequence (P04626 whole entry): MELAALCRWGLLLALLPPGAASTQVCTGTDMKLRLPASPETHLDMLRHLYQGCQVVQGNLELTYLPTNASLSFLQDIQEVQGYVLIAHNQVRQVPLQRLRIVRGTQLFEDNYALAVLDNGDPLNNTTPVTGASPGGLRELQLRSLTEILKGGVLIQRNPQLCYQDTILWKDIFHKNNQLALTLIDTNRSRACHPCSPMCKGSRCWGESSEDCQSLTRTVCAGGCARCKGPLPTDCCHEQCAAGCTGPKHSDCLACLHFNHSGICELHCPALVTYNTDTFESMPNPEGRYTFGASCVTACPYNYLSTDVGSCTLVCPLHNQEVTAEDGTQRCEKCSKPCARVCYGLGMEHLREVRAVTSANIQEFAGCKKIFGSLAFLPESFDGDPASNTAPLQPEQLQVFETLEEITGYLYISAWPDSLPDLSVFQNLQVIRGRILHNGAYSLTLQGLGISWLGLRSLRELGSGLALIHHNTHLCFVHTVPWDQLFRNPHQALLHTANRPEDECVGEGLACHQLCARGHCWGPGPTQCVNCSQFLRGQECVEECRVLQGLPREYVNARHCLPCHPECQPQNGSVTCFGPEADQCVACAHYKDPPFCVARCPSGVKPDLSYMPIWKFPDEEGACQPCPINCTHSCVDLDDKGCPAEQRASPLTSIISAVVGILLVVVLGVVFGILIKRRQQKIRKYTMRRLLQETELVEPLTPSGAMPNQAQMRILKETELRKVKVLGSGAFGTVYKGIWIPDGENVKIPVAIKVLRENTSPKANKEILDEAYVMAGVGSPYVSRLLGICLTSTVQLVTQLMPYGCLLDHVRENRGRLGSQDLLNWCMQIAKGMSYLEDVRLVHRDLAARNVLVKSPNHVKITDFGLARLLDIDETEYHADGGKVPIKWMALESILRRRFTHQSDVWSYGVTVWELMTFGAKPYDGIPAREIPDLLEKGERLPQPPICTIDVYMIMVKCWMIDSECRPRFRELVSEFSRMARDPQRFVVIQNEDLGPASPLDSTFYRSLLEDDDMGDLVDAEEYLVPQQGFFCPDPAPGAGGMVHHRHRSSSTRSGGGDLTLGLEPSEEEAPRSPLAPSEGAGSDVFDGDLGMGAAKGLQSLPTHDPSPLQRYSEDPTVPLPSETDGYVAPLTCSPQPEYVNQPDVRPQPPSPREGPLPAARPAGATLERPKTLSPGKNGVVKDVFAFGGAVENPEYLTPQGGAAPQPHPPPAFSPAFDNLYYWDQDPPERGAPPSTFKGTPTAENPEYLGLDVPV

[17] = target: Receptor tyrosine-protein kinase erbB-2 (Homo sapiens) (UniProt P04626); settings: at 1 µM
[18] = target: Receptor tyrosine-protein kinase erbB-4 (Homo sapiens) (UniProt Q15303); settings: at 0.1 µM
[19] = target: Receptor tyrosine-protein kinase erbB-4 (Homo sapiens) (UniProt Q15303); settings: at 1 µM
[20] = target: Tyrosine-protein kinase Fer (Homo sapiens) (UniProt P16591); settings: at 0.1 µM;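 note: reported figures are averaged percent inhibition of FER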
Tyrosine-protein kinase Fer (Homo sapiens), sequence (P16591 whole entry, looked up): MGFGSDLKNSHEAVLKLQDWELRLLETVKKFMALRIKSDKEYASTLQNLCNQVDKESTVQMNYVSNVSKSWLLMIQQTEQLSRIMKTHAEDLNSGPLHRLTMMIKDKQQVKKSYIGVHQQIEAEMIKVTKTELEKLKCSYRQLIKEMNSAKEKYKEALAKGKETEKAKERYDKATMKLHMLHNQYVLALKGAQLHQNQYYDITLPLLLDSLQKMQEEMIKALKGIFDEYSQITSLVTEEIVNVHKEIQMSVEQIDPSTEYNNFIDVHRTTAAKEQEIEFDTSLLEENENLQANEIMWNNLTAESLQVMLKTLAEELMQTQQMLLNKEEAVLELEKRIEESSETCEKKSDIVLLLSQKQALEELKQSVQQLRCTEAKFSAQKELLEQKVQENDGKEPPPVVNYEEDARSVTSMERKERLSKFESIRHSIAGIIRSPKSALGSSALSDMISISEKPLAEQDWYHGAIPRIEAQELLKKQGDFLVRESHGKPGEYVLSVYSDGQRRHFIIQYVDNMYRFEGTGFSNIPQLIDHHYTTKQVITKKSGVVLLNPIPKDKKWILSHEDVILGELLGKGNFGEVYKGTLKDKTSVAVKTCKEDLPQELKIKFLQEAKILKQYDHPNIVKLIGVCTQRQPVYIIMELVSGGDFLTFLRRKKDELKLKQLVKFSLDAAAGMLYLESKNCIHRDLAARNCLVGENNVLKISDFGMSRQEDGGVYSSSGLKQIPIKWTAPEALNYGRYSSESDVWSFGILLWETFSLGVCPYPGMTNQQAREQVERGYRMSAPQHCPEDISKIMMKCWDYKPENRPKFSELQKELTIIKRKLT

Epidermal growth factor receptor (Homo sapiens), P00533 [L858R,T790M], sequence (P00533 whole entry T790M/L858R, looked up): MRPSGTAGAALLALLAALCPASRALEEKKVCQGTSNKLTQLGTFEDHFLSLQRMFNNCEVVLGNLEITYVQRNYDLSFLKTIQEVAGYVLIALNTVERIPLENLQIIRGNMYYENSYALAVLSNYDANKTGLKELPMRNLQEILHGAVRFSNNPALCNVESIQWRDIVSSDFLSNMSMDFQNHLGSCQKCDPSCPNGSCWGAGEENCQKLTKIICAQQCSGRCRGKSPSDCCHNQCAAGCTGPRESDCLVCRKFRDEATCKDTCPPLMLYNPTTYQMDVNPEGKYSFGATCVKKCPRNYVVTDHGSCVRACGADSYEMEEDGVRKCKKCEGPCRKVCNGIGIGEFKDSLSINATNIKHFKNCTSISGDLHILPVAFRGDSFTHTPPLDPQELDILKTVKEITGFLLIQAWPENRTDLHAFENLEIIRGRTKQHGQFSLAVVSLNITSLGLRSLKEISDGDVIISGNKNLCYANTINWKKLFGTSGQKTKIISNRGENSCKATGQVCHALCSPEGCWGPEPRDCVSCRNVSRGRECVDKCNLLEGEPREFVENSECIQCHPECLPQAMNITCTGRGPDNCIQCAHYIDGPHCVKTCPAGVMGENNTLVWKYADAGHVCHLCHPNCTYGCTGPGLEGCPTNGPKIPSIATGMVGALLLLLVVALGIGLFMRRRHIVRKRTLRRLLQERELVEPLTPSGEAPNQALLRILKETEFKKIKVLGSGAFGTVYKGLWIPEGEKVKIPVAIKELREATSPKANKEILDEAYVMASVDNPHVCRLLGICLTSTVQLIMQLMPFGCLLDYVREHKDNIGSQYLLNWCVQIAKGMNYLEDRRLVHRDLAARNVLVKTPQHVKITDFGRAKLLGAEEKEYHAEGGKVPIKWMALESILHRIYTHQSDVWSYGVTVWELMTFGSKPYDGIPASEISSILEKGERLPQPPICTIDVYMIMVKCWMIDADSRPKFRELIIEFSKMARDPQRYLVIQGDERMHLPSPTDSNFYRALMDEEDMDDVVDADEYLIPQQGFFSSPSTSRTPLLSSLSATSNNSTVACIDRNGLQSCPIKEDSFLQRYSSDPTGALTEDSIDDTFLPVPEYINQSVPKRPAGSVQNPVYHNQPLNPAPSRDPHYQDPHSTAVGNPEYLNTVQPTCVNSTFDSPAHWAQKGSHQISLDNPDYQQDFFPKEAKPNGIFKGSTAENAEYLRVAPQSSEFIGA
Epidermal growth factor receptor (Homo sapiens), P00533 [T790M], sequence (P00533 whole entry T790M): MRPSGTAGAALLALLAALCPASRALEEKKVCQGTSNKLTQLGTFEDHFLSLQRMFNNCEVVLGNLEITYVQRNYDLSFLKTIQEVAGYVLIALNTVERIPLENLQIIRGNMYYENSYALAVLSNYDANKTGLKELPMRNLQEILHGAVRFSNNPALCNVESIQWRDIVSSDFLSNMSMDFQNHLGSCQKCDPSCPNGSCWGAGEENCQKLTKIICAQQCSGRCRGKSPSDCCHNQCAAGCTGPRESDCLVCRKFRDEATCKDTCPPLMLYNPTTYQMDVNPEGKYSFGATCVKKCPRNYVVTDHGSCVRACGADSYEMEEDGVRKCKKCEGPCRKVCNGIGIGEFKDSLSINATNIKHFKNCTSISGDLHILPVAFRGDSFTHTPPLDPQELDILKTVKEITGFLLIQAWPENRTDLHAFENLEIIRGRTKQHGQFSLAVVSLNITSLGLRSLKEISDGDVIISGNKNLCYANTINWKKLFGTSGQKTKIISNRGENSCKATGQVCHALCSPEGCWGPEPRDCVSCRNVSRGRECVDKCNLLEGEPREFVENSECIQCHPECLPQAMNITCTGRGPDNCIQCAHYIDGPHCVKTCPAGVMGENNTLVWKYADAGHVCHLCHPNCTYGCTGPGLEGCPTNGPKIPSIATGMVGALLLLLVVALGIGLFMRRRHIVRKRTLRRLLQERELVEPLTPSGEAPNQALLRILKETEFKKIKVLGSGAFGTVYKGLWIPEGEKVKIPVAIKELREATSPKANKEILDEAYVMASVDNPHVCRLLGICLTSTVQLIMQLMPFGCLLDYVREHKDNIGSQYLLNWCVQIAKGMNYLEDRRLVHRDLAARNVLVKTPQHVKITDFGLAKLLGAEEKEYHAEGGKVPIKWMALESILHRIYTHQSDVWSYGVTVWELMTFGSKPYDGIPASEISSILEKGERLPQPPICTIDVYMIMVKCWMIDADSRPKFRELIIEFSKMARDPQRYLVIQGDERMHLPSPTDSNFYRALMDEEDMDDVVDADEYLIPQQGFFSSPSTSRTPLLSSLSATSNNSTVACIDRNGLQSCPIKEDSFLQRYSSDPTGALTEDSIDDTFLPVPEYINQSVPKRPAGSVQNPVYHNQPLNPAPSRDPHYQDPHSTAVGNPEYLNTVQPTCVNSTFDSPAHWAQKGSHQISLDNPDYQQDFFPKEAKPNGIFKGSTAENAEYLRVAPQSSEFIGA

Row | Structure (SMILES) | inhibition [1] | inhibition [2] | inhibition [3] | inhibition [4] | inhibition [5] | inhibition [6] | inhibition [7] | inhibition [8] | inhibition [9] | inhibition [10] | inhibition [11] | inhibition [12] | inhibition [13] | inhibition [14] | inhibition [15] | inhibition [16] | inhibition [17] | inhibition [18] | inhibition [19] | inhibition [20]
1 | CCS(=O)(=O)c1ccc(OC)c(Nc2ncc(-c3cccc(F)c3)o2)c1 | 3.03% | 5.67% | 2.98% | 2.15% | 9.85% | 8.12% | 17% | 11.3% | 33.5% | 18.5% | 45.9% | 3.05% | 6.76% | 5.59% | 31.7% | 38.7% | 5.62% | 9.46% | 17.8% | 2.32%
2 | COc1cc(N2CCN(C(C)C)CC2)ccc1Nc1nc(Nc2cccc3ncccc23)c2cc[nH]c2n1 | 10.3% | 1.03% | 35.2% | -1.62% | -2.47% | 0.15% | 3.49% | 0.21% | 0.38% | 5.06% | 2.09% | 1.16% | 0.4% | 0.17% | 0.88% | -0.99% | 2.24% | -0.3% | 5.51% | 7.7%
3 | Nc1nccc(-c2c(-c3ccc(F)cc3)ncn2C2CCNCC2)n1 | -1.82% and -1.43% | -3.77% and -2.58% | -3.38% and 2.32% | -1.11% and -2.31% | -3.3% and -3.19% | -5.79% and -0.55% | -3.63% and 1.63% | -7.34% and 0.75% | -6.76% and 4.23% | -3.07% and 5.6% | 3.74% and 17% | -8.29% and 1.29% | -2.02% and 2.97% | -1.79% and 2.99% | 1.69% and 3.45% | -4.63% and -1.31% | -2.23% and 2.46% | 3.28% | -6.69% and 9.1% | -1.84% and 2.2%
4 | COc1cc2c(cc1Nc1nc(Nc3cccc(F)c3C(N)=O)c3cc[nH]c3n1)N(C(=O)CN1CCN(C(C)C)CC1)CC2 | 27% | 1.09% | 47.3% | 1.37% | 0.53% | 1.47% | 0.43% | 3.76% | 4.41% | 2.75% | 3.39% | 1.98% | 0.18% | 1.3% | 2.98% | 2.36% | 3.48% | 16.9% | 59.7% | 8%

Source: ChEMBL document CHEMBL1961873, “Compounds: GSK PKIS; Assays: Nanosyn kinase panel” (2012)
